Gal4-VP16 FLuc: VP16 counterscreen qHTS for inhibitors of ROR gamma transcriptional activity | Drosophila S2 Gal4-VP16 UAS-luciferase, luminescence, 20 h | Potency, µM (highest dose often 53.6 µM), inactives show at the top dose activity, negative = inhibition, hits mostly inhibitors | 310,000 tested, 3.5% active;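 also: Gal4-VP16 expression switched on by copper sulfate through the metallothionein promoter; % is scaled to controls: 0 for no effect and ±100 for the full control effect; nearly all actives have a fitted effect of over 50% in size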
RORg inh: qHTS for inhibitors of ROR gamma transcriptional activity; Nuclear receptor ROR-gamma (Mus musculus), P51450; Drosophila S2 Gal4-RORgamma UAS-luciferase reporter, 20 h; Potency, µM (top dose mostly 53.6 µM), inactives show at the top dose activity change, negative = inhibition, hits mostly inhibitors; 310,000 tested, 5.4% active; AID 2551, 2010; also: % is scaled to controls: 0 for no effect and ±100 for the full control effect; nearly all actives have a fitted effect of over 60% in size
Target sequence (P51450 whole entry, looked up, the tested form may be a part): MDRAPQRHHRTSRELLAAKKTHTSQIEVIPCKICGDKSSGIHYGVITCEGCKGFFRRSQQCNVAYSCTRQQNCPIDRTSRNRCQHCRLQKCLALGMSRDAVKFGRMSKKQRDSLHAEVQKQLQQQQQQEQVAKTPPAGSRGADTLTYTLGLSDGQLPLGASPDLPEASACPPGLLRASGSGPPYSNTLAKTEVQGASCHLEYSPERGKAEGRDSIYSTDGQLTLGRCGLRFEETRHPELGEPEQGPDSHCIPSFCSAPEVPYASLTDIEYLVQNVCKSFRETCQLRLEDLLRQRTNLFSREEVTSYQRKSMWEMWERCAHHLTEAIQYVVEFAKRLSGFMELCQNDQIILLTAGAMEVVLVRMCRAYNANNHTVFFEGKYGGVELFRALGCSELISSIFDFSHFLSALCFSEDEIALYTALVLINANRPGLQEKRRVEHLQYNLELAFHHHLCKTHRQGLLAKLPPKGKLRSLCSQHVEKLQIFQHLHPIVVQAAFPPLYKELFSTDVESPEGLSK
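Luciferase reporter read in Schneider cells carrying Gal4-RORγ (mouse) and UAS-Photinus luciferase; cells given compound 1 h before 700 uM copper sulfate induction, then incubated 20 h at ambient temperature.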
S2 tox: Viability Counterscreen for Primary qHTS for Inhibitors of ATXN expression; AID 651635, 2014; S2 cells (HEK-293 line with an ATXN2-luciferase reporter) viability, CellTiter-Fluor protease fluorescence, 24 h; Potency, µM (highest dose often 56.7 µM), most hits filed as cytotoxic; 400,000 tested, 0.49% active; also: nearly all actives have a fitted effect of over 40% in size
HepG2 tox-1: qHTS for Inhibitors of TGF-b: Cytotox Counterscreen; 410,000 tested, 0.76% active; HepG2 CAGA-GFP viability, ATP luminescence, 18 h; Potency, µM (series often up to 46.1 µM), without a hit: at the top dose activity change, negative = cytotoxicity, most hits filed as cytotoxic
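HepG2 CAGA-GFP cells (1000/well, DMEM with 1% FBS) received compound, then TGF-beta at 500 pg/mL final, and were incubated 18 hours at 37 degrees C. Viability was read by CellTiter-Glo luminescence. Media-only wells were set as complete cell-killing and DMSO as no toxicity.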
ATXN2 expr inh: Primary qHTS for Inhibitors of ATXN expression. AID 1745845, 2022. 360,000 tested, 0.72% active. Potency, µM (highest dose often 57 µM), without a hit: at the highest dose activity change, negative = inhibition, actives largely listed as inhibitors. HEK-293 ATXN2-luciferase reporter, luminescence, 24 h; also: % is scaled to controls: 0 for no effect and ±100 for the full control effect; nearly all actives have a fitted effect of over 55% in size
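ATXN2-luciferase reporter cells (luciferase flanked by upstream and downstream ATXN2 gene portions) were treated 24 h at 37 °C with compounds at up to 57 uM. SteadyGlo luminescence gave expression; GF-AFC fluorescence gave viability.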
TGFb inhibitor: qHTS for Inhibitors of TGF-b. 410,000 tested, 1.2% active. HepG2 CAGA-GFP TGF-b/SMAD3 reporter, GFP fluorescence, 18 h; TGF-beta stimulated, 500 pg/mL final. Potency, µM (highest dose often 46.1 µM), for the others: top-dose activity, negative = inhibition, hits mostly inhibitors; also: % is scaled to controls: 0 for no effect and ±100 for the full control effect; nearly all actives have a fitted effect of over 65% in size
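Using HEPG2 CAGA-GFP reporter cells at 1000 cells/well, we pinned test compounds, stimulated with recombinant TGF-beta (500 pg/mL final) and measured total well GFP after 18 h.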
TGFb confirm: qHTS for Inhibitors of TGF-b: Confirmation of Cherry Picks; shares compounds with TGFb inhibitor; HepG2 CAGA-GFP TGF-b reporter, GFP fluorescence, 18 h; cells stimulated with TGF-beta, 500 pg/mL; Potency, µM (titrated, usually from 46.1 µM), for inactives: at the highest dose activity, negative = inhibition, usual class: inhibitors; 1,600 tested, 63% active; AID 720534, 2013; also: % is scaled to controls: 0 for no effect and ±100 for the full control effect; nearly all actives have a fitted effect of over 65% in size
HepG2 tox-2: qHTS for Inhibitors of TGF-b: Cytotox Counterscreen for Cherry Picks | AID 720535, 2013 | HepG2 CAGA-GFP viability, ATP luminescence, 18 h; cells stimulated with TGF-beta, 500 pg/mL | Potency, µM (titrated, usually from 46.1 µM), for the others: top-dose activity, negative = cytotoxicity, usual class: inhibitors | 1,600 tested, 27% active | shares compounds with TGFb inhibitor; also: % is scaled to controls: 0 for no effect and ±100 for the full control effect; nearly all actives have a fitted effect of over 70% in size
TGFb CCL64 inh: qHTS for Inhibitors of TGF-b: CCL64 Cells Orthogonal Assay for Cherry Picks; 1,600 tested, 41% active; Potency, µM (highest dose often 46.1 µM), without a hit: at the top dose activity, negative = inhibition, hits mostly inhibitors; CCL64 CAGA-GFP reporter, TGF-b stimulated, GFP fluorescence, 18 h; shares compounds with TGFb inhibitor; AID 720536, 2013; also: nearly all actives have a fitted effect of over 65% in size
COP TGFb inh: qHTS for Inhibitors of TGF-b: Hit Validation in HepG2 Cells using COP promoter | HepG2 COP-GFP TGF-b reporter, GFP fluorescence, 18 h; cells stimulated by added recombinant TGF-beta | Potency, µM (series often up to 46.1 µM), without a hit: at the top dose activity, negative = inhibition, hits mostly inhibitors | 1,600 tested, 3% active | shares compounds with TGFb inhibitor | AID 720537, 2013; also: nearly all actives have a fitted effect of over 70% in size
An asterisk follows results filed as active; i = inactive; ? = inconclusive; . = no result shown; [ ] = remark or other dose. Hits are enriched below; roughly 6.3% of the tested compounds scored in any of these assays. Calls follow the shape of the dose curve; as a rule, active = well fitted curve in the direction sought with a large enough effect; inconclusive = small, poorly fitted or top-dose-only effect, or another doubt; inactive = no such curve, though single readings can be large; an effect the other way counts as inactive or inconclusive. Potency is read from the fitted curve at half-maximal effect.

SMILES | Gal4-VP16 FLuc | RORg inh | S2 tox | HepG2 tox-1 | ATXN2 expr inh | TGFb inhibitor | others
O=c1c2ccccc2nc(/C=C/c2ccccc2)n1-c1ccc(O)cc1 | -28% | 33% | ? | -28% | -37% | ?
O=c1[nH]c2ccccc2n1C1CCN(C(c2cccs2)c2nnnn2-c2ccc3c(c2)OCCO3)CC1 (stereo not drawn) | . | . | ? | -6% | ? | 11µM* | TGFb confirm=-83%;HepG2 tox-2=-24%;TGFb CCL64 inh=?;COP TGFb inh=54%
Cc1cccc(-n2c(/C=C/c3cccc4ccccc34)nc3ccccc3c2=O)c1 | . | . | . | -34% | . | ?
CCCCCn1c(=O)c(C(=O)Nc2ccncc2)c(O)c2ccccc21 | 5% | 35% | . | . | . | .
C#C[C@]1(O)C=C[C@H]2[C@@H]3CCC4=CC(=O)CC[C@@H]4[C@H]3CC[C@@]21CC | . | . | i | . | -13% | .
C[C@@H]1O[C@H](O[C@@H]2CC[C@@]3(C=O)[C@H]4CC[C@@]5(C)[C@@H](C6=CC(=O)OC6)CC[C@@]5(O)[C@@H]4CC[C@]3(O)C2)C[C@H](O)[C@@H]1O | -11%[17 µM] | -7%[16.9 µM] | . | . | . | .
O=c1[nH]c2ccccc2n1C1CCN(C(c2ccccc2)c2nnnn2-c2ccc3c(c2)OCCO3)CC1 (stereo not drawn) | . | . | . | 10% | ? | ?
CCCCC/C=C\C/C=C\CCCCCCCCCC(=O)NCCc1ccc(O)c(O)c1 | -7% | -3% | . | . | . | .
C[C@]12CC[C@H](O)CC1=CC[C@H]1[C@H]3CCC(=O)[C@@]3(C)CC[C@@H]12 | . | . | . | . | 2% | .
Cc1ccc(-c2nc(CN3C(=O)CN=C(c4ccccc4)c4ccccc43)c(C)o2)cc1 | . | . | i | -1% | 3% | -12%
Cc1cccc(C)c1-n1nnnc1C(c1cc2ccccc2o1)N1CCC(n2c(=O)[nH]c3ccccc32)CC1 (stereo not drawn) | . | . | ? | -8% | 5.6µM* | 7.1µM* | TGFb confirm=5.8µM*;HepG2 tox-2=?;TGFb CCL64 inh=5.8µM*;COP TGFb inh=21%
